Bioassay records (PubChem)
The entries come from a sample that favours hits as a whole.
Pf apPOL inh: Pf-apPOL inhibitors, biochemical, fluorescence | AID 1794808, 2022 | inhibition, % at 10 µM | 0.25% of 210,000 active | Recombinant Pf-apPOL, molecular beacon fluorescence, 1.5 h | Plasmodium falciparum apicoplast DNA polymerase (apPOL)
mHTT-CaM PPI inh: mutant huntingtin-calmodulin interaction inhibitors – biochemical, AlphaScreen, primary screen | AlphaScreen His-mHTT/GST-CaM binding, luminescence | inhibition, % at 15 µM | 3.6% of 190,000 active | AID 1671202, 2021;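 note: 0% = both proteins with DMSO and 100% = one protein alone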
Numbers without * were called inactive; ! = repeats disagree. Cut-off read from the data, not from the text of the source: active = inhibition above about 50%; inactive = the rest.

How did CCc1ccc(N2C(=O)CCC2(C)C(=O)NCc2ccccc2)cc1 (configuration not stated) do in these assays?
Pf apPOL inh: -7; mHTT-CaM PPI inh: 2

What do the screens show for `CCc1c(C)c(C#N)c2nc3ccccc3n2c1NCCO`?
Pf apPOL inh: 73*; mHTT-CaM PPI inh: -3

How did Cc1cccc(C(=O)N2CCN(c3cc(-c4ccccc4)[nH]n3)CC2)c1 do in these assays?
Pf apPOL inh: -1; mHTT-CaM PPI inh: 18

How did Cc1ccc(Cl)cc1N1CCN(CCNC(=O)c2csc3c2CCCC3)CC1 do in these assays?
Pf apPOL inh: 0; mHTT-CaM PPI inh: 30

How did CC1=C(C(=O)Nc2ccccc2C(F)(F)F)C(c2ccncc2)C2=C(CCCC2=O)N1 (configuration not stated) do in these assays?
Pf apPOL inh: -6; mHTT-CaM PPI inh: 8

How did O=C(CCc1cc2ccccc2[nH]c1=O)N1CCSCC1 do in these assays?
Pf apPOL inh: -6; mHTT-CaM PPI inh: 100*

What do the screens show for `COc1cc(O)c(C(CCN2CCN(c3ccccc3)CC2)c2ccc(N(C)C)cc2)c(OC)c1` (configuration not stated)?
Pf apPOL inh: -2; mHTT-CaM PPI inh: 97*

How did COc1ccc(CCCC(=O)Nc2ccc(Cl)cc2C)cc1 do in these assays?
Pf apPOL inh: 1; mHTT-CaM PPI inh: -2

How did O=C(Nc1cc(Cl)cc(Cl)c1)c1cnn2c(C(F)(F)F)cc(-c3ccco3)nc12 do in these assays?
Pf apPOL inh: 0; mHTT-CaM PPI inh: 5

Results for Cc1nc(-c2ccc(-c3noc(COc4ccc(F)cc4)n3)cc2)cs1 ?
Pf apPOL inh: 0; mHTT-CaM PPI inh: -3

Results for O=C(NCc1cccc(Br)c1)c1csc(-c2ccncc2)n1 ?
Pf apPOL inh: -3; mHTT-CaM PPI inh: 47

How did Cc1cc(C)c(C)c(S(=O)(=O)N2CCC(c3c[nH]c4c(C)cccc34)CC2)c1C do in these assays?
Pf apPOL inh: -5; mHTT-CaM PPI inh: 50*

How did CCOc1ccc(C(=O)Nc2c3c(nn2-c2ccc(C)cc2C)CSC3)cc1 do in these assays?
Pf apPOL inh: 4; mHTT-CaM PPI inh: 3

How did COC(=O)c1cnc2nc(C)ccc2c1Nc1cccc(Cl)c1 do in these assays?
Pf apPOL inh: -5; mHTT-CaM PPI inh: 11

How did CN(C)C(=O)CN(c1cccc(Cl)c1Cl)S(=O)(=O)c1ccccc1 do in these assays?
Pf apPOL inh: -22; mHTT-CaM PPI inh: 17

How did COc1ccc(C(CCN2CCCC2)c2c(O)cc(OC)cc2OC)cc1 (configuration not stated) do in these assays?
Pf apPOL inh: -4; mHTT-CaM PPI inh: 14

Results for O=C(NCc1cccnc1)c1cc(-c2cccnc2)nc2ccccc12 ?
Pf apPOL inh: -9; mHTT-CaM PPI inh: -17

Results for CC12CCC(=O)N1CCCCN2 (configuration not stated) ?
mHTT-CaM PPI inh: -2

Results for CCC(C)(C(=O)NC1CCCCC1)N(C)C(=O)Cc1c[nH]c2ccccc12 (configuration not stated) ?
Pf apPOL inh: -2; mHTT-CaM PPI inh: 7

How did CCN(Cc1cc(-c2ccc(C)cc2C)on1)C(=O)c1ccc(C)cc1 do in these assays?
Pf apPOL inh: 1; mHTT-CaM PPI inh: -22

How did COc1cccc(N=Cc2c[nH]c3ccccc23)c1 do in these assays?
Pf apPOL inh: 2; mHTT-CaM PPI inh: 100*

What do the screens show for `C=CCc1ccccc1OCCOCCn1ccnc1`?
Pf apPOL inh: 1; mHTT-CaM PPI inh: 2

What do the screens show for `C=CCn1c(=N)n(CC(O)c2ccc(-c3ccccc3)cc2)c2ccccc21` (configuration not stated)?
Pf apPOL inh: 0; mHTT-CaM PPI inh: 96*

Results for CN1CCN(C(=O)c2ccc(SCc3cccnc3)c([N+](=O)[O-])c2)CC1 ?
Pf apPOL inh: -3; mHTT-CaM PPI inh: 6

Results for COc1ccc(Br)cc1CNC(=O)CN1N=C(c2ccc(Cl)cc2)CCC1=O ?
Pf apPOL inh: -14; mHTT-CaM PPI inh: 52*

How did Cc1nc2c(C(=O)NCCc3ccc(Cl)cc3)cnn2c(C)c1Cc1ccccc1 do in these assays?
Pf apPOL inh: -7; mHTT-CaM PPI inh: 53*

Results for CC1=NOC(=O)/C1=C/c1ccc(-c2ccc(Cl)cc2)o1 ?
Pf apPOL inh: -6; mHTT-CaM PPI inh: 64*

What do the screens show for `COc1ccc(N2CC(NC(=O)Nc3ccc(Br)cc3C)CC2=O)cc1` (configuration not stated)?
Pf apPOL inh: 4; mHTT-CaM PPI inh: 2

Results for Cc1ccc(C(=O)NC(C(=O)N2CCN(C)CC2)C23CC4CC(CC(C4)C2)C3)cc1 (configuration not stated) ?
Pf apPOL inh: 6; mHTT-CaM PPI inh: 2

What do the screens show for `CCc1ccc(NC(=O)N2CCc3c(c(-c4nc(C5CC5)no4)nn3C)C2)cc1`?
Pf apPOL inh: -10; mHTT-CaM PPI inh: 28

How did CN(CC#N)C(=O)C1=CCN(C(=O)NC(C)(C)C)CC1 do in these assays?
Pf apPOL inh: -2; mHTT-CaM PPI inh: -2

Results for CC(C)(C)C(O)CCNS(=O)(=O)C1CC1 (configuration not stated) ?
Pf apPOL inh: 0; mHTT-CaM PPI inh: -11

How did CCCn1cc(S(=O)(=O)Nc2ccc(Cl)cc2F)c2cccnc21 do in these assays?
Pf apPOL inh: 13; mHTT-CaM PPI inh: 39

What do the screens show for `O=C(Nc1ccccc1Br)N1CC2CCCN2c2ccccc21` (configuration not stated)?
Pf apPOL inh: 2; mHTT-CaM PPI inh: 74*

What do the screens show for `COc1ccc(C(=O)N2CCC(c3nc(C4CC4)n[nH]3)CC2)cc1F`?
Pf apPOL inh: 4; mHTT-CaM PPI inh: 1

Results for COc1ccc(C)cc1NC(=O)C1CCCN(c2cnn(C)c(=O)c2)C1 (configuration not stated) ?
Pf apPOL inh: -8; mHTT-CaM PPI inh: 53*

What do the screens show for `O=C(NCc1ccc(N2CCCC2)cc1)c1cccc(N2CCNC(c3ccccc3)C2)n1` (configuration not stated)?
Pf apPOL inh: -1; mHTT-CaM PPI inh: 82*

Results for CCn1cnnc1C1CCN(C(=O)CCc2c(C)noc2C)CC1 ?
Pf apPOL inh: 2; mHTT-CaM PPI inh: -2

How did CN1C(=O)C(CC(=O)N2CCOCC2)Sc2ncccc21 (configuration not stated) do in these assays?
Pf apPOL inh: -1; mHTT-CaM PPI inh: -5

Results for COc1ccc(NC(=O)N2CCC3(C2)C(=O)Nc2ccccc23)c(OC)c1 (configuration not stated) ?
Pf apPOL inh: -4; mHTT-CaM PPI inh: 8

How did O=C1OCCN1C(=O)[C@H]1[C@H](c2ccc(Cl)cc2)C(c2ccc(F)cc2)=NN1c1ccc(Br)cc1 do in these assays?
Pf apPOL inh: -7; mHTT-CaM PPI inh: 79*

How did COc1ccc(N2C(=O)CCC(C(=O)Nc3ccc(C)c(F)c3)C2c2ccc(F)cc2)cc1 (configuration not stated) do in these assays?
Pf apPOL inh: 0; mHTT-CaM PPI inh: 32

How did CCCCN(CC)S(=O)(=O)c1ccc(C(=O)Nc2nnc(-c3ccccc3OC)o2)cc1 do in these assays?
Pf apPOL inh: -7; mHTT-CaM PPI inh: 52*

How did O=C1C[C@H]2C=CCc3cccc(c32)CN1Cc1ccc(Br)cc1 do in these assays?
Pf apPOL inh: -8; mHTT-CaM PPI inh: 12

What do the screens show for `Cc1ccc(C)c(NC(=O)N2CCCC2c2cc(C)no2)c1` (configuration not stated)?
Pf apPOL inh: -5; mHTT-CaM PPI inh: -7
